Measured values reported in PubChem BioAssay AID1159580 (chemical genetic matrix, 2015).
The whole screen tested about 5,500 compounds, of which about 2,000 (36%) were called active. About 18% were inconclusive and are not listed. Cut-off read from the data, not from the text of the source: active = normalized growth mostly below about 0.91 (no sharp cut-off); inconclusive = no clear call, values can overlap the other calls; inactive = mostly above about 0.92. Some of the results follow.

Test: chemical genetic growth profiling, strain panel (AID 1159580);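 note: tested at 20 µM; growth read once vehicle control cultures reached saturation at 30 °C; 1 = growth at the plate median or of vehicle wells; lower values mean less growth of the strain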
Details: growth OD

Measured: normalized growth

NC(=O)c1ccccc1O
inactive: S. cerevisiae deletion strains, locus YJR066W, strain TOR1, active compounds read low 0.999 | S. cerevisiae deletion strains, locus YKL009W, strain mrt4, active compounds read low 1.01 | S. cerevisiae deletion strains, locus YKL068W, active compounds read low 0.995 | S. cerevisiae deletion strains, locus YKL085W, strain MDH1 (second series), active compounds read low 1 | S. cerevisiae deletion strains, locus YKL085W, strain MDH1, active compounds read low 1 | S. cerevisiae deletion strains, locus YKL160W, strain elf1, active compounds read low 0.985 | S. cerevisiae deletion strains, locus YKL190W, strain CNB1, active compounds read low 0.998 | S. cerevisiae deletion strains, locus YKR001C, strain vps1, active compounds read low 1 | S. cerevisiae deletion strains, locus YKR026C, strain gcn3, active compounds read low 0.971 | S. cerevisiae deletion strains, locus YKR091W, strain srl3, active compounds read low 0.971 | S. cerevisiae deletion strains, locus YLL001W, strain dnm1, active compounds read low 0.909 | S. cerevisiae deletion strains, locus YLL026W, active compounds read low 0.993 | S. cerevisiae deletion strains, locus YLL041C, strain sdh2, active compounds read low 0.969 | S. cerevisiae deletion strains, locus YLR027C, strain aat2, active compounds read low 0.981 | S. cerevisiae deletion strains, locus YLR039C, strain RIC1, active compounds read low 1 | S. cerevisiae deletion strains, locus YLR058C, strain SHM2, active compounds read low 1.01 | S. cerevisiae deletion strains, locus YLR102C, strain apc9, active compounds read low 1.01 | S. cerevisiae deletion strains, locus YLR113W, strain HOG1, active compounds read low 0.999 | S. cerevisiae deletion strains, locus YLR221C, strain rsa3, active compounds read low 1.03 | S. cerevisiae deletion strains, locus YLR258W, strain gsy2, active compounds read low 0.988 | S. cerevisiae deletion strains, locus YLR262C, strain YPT6 (second series), active compounds read low 0.947 | S. cerevisiae deletion strains, locus YLR262C, strain YPT6, active compounds read low 0.986 | S. cerevisiae deletion strains, locus YLR268W, strain sec22, active compounds read low 1.04 | S. cerevisiae deletion strains, locus YLR320W, strain mms22, active compounds read low 0.996 | S. cerevisiae deletion strains, locus YLR330W, strain CHS5, active compounds read low 1.01 | S. cerevisiae deletion strains, locus YLR342W, strain FKS1 (second series), active compounds read low 1.02 | S. cerevisiae deletion strains, locus YLR342W, strain FKS1, active compounds read low 0.978 | S. cerevisiae deletion strains, locus YLR357W, strain rsc2, active compounds read low 0.952 | S. cerevisiae deletion strains, locus YLR370C, strain arc18, active compounds read low 0.964 | S. cerevisiae deletion strains, locus YLR371W, strain rom2, active compounds read low 1.01 | S. cerevisiae deletion strains, locus YLR384C, strain iki3, active compounds read low 0.963 | S. cerevisiae deletion strains, locus YLR418C, strain cdc73, active compounds read low 1.02 | S. cerevisiae deletion strains, locus YML016C, strain PPZ1, active compounds read low 1 | S. cerevisiae deletion strains, locus YML032C, strain rad52, active compounds read low 1.01 | S. cerevisiae deletion strains, locus YML120C, strain ndi1, active compounds read low 0.954 | S. cerevisiae deletion strains, locus YML124C, strain tub3, active compounds read low 1.01 | S. cerevisiae deletion strains, locus YMR058W, strain fet3, active compounds read low 0.987 | S. cerevisiae deletion strains, locus YMR078C, strain ctf18, active compounds read low 1 | S. cerevisiae deletion strains, locus YMR125W, strain sto1, active compounds read low 0.962 | S. cerevisiae deletion strains, locus YMR129W, active compounds read low 0.974 | S. cerevisiae deletion strains, locus YMR205C, strain PFK2, active compounds read low 0.978 | S. cerevisiae deletion strains, locus YMR223W, strain ubp8, active compounds read low 0.988 | S. cerevisiae deletion strains, locus YMR231W, strain pep5, active compounds read low 0.965 | S. cerevisiae deletion strains, locus YMR307W, strain GAS1, active compounds read low 1.03 | S. cerevisiae deletion strains, locus YNL067W, strain RPL9B, active compounds read low 0.99 | S. cerevisiae deletion strains, locus YNL071W, strain lat1, active compounds read low 0.974 | S. cerevisiae deletion strains, locus YNL183C, strain NPR1, active compounds read low 0.985 | S. cerevisiae deletion strains, locus YNL209W, strain ssb2, active compounds read low 0.98 | S. cerevisiae deletion strains, locus YNL233W, strain BNI4, active compounds read low 1 | S. cerevisiae deletion strains, locus YNL248C, strain rpa49, active compounds read low 0.982 | S. cerevisiae deletion strains, locus YNL250W, strain rad50, active compounds read low 1 | S. cerevisiae deletion strains, locus YNL271C, strain bni1, active compounds read low 1.02 | S. cerevisiae deletion strains, locus YNL298W, strain CLA4, active compounds read low 1.02 | S. cerevisiae deletion strains, locus YNL307C, strain MCK1, active compounds read low 1.02 | S. cerevisiae deletion strains, locus YNL322C, strain KRE1 (second series), active compounds read low 0.954 | S. cerevisiae deletion strains, locus YNL322C, strain KRE1, active compounds read low 0.998 | S. cerevisiae deletion strains, locus YNR049C, strain mso1, active compounds read low 0.974 | S. cerevisiae deletion strains, locus YNR052C, strain pop2, active compounds read low 1.01 | S. cerevisiae deletion strains, locus YOL006C, strain TOP1, active compounds read low 0.998 | S. cerevisiae deletion strains, locus YOL012C, strain htz1 1.16 | S. cerevisiae deletion strains, locus YOL147C, strain pex11, active compounds read low 1.01 | S. cerevisiae deletion strains, locus YOR001W, strain rrp6, active compounds read low 0.957 | S. cerevisiae deletion strains, locus YOR061W, strain CKA2, active compounds read low 1 | S. cerevisiae deletion strains, locus YOR069W, strain VPS5, active compounds read low 1 | S. cerevisiae deletion strains, locus YOR070C, strain gyp1, active compounds read low 1 | S. cerevisiae deletion strains, locus YOR080W, strain dia2, active compounds read low 0.981 | S. cerevisiae deletion strains, locus YOR083W, strain WHI5, active compounds read low 0.957 | S. cerevisiae deletion strains, locus YOR106W, strain vam3, active compounds read low 0.94 | S. cerevisiae deletion strains, locus YOR136W, strain idh2, active compounds read low 0.989 | S. cerevisiae deletion strains, locus YOR144C, strain elg1, active compounds read low 1 | S. cerevisiae deletion strains, locus YOR184W, strain ser1, active compounds read low 0.895 | S. cerevisiae deletion strains, locus YOR231W, strain MKK1, active compounds read low 1.03 | S. cerevisiae deletion strains, locus YOR265W, strain rbl2, active compounds read low 0.98 | S. cerevisiae deletion strains, locus YOR270C, strain vph1, active compounds read low 0.963 | S. cerevisiae deletion strains, locus YOR290C, strain snf2, active compounds read low 0.999 | S. cerevisiae deletion strains, locus YOR316C, strain cot1, active compounds read low 1 | S. cerevisiae deletion strains, locus YPL051W, strain arl3, active compounds read low 1.01 | S. cerevisiae deletion strains, locus YPL078C, strain atp4, active compounds read low 0.94 | S. cerevisiae deletion strains, locus YPL106C, strain sse1, active compounds read low 0.936 | S. cerevisiae deletion strains, locus YPL240C, strain hsp82, active compounds read low 0.977 | S. cerevisiae deletion strains, locus YPL241C, strain CIN2, active compounds read low 1.01 | S. cerevisiae deletion strains, locus YPL256C, strain CLN2, active compounds read low 1.05 | S. cerevisiae deletion strains, locus YPR119W, strain clb2, active compounds read low 0.999 | S. cerevisiae deletion strains, locus YPR141C, strain kar3, active compounds read low 1.01 | S. cerevisiae deletion strains, locus YPR163C, strain tif3, active compounds read low 1.01 | S. cerevisiae deletion strains, locus YPR167C, strain met16, active compounds read low 1.01 | S. cerevisiae deletion strains, strain wtn01, active compounds read low 1.03 | S. cerevisiae strains, strain wild type, active compounds read low 1.01
